Laboratory results published in PubChem BioAssay AID485294 (National Center for Advancing Translational Sciences (NCATS), 2010).
In all, about 370,000 compounds went through this assay and about 150 (0.041%) were called active. Not shown: some 14% with an inconclusive outcome. This excerpt belongs to a sample that is enriched for actives. Values without a mark were called inactive. Calls follow the shape of the dose curve; as a rule, active = well fitted inhibition curve with a large enough effect; inconclusive = small, poorly fitted or top-dose-only effect; inactive = flat fitted curve, though single readings scatter.

These molecules were tested against Beta-lactamase (Escherichia coli (strain K12)) (UniProt P00811) (assay: qHTS Inhibitors of AmpC Beta-Lactamase (assay with detergent)). Conditions: AmpC hydrolysis of nitrocefin, absorbance 480 nm, 0.01% Triton; series mostly up to 114 µM; activity change, negative = inhibition: at the top concentration.
Beta-lactamase (Escherichia coli (strain K12)), sequence (P00811 whole entry, looked up): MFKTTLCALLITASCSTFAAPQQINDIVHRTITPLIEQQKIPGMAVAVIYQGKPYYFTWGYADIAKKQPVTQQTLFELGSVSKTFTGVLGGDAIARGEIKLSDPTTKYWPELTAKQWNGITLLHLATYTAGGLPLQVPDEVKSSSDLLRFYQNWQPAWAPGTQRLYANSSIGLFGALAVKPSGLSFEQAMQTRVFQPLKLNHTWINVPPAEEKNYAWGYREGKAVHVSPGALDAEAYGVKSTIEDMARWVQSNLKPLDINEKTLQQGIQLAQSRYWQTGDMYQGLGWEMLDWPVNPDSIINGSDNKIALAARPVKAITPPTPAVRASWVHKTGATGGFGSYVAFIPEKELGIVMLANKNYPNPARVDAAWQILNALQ
Experimental: NIH Molecular Libraries Probe Production Network [MLPCN] NIH Chemical Genomics Center [NCGC] Assay Provider: Professor Brian Shoichet, UCSF Assay Overview: This aggregation profiling approach exploits the sensitivity of aggregate formation to detergent. Inhibition of b-lactamase is measured in the presence and absence of 0.01% Triton X-100. This particular assay had the prescence of 0.01% Triton X-100. See Pubchem assay "Promiscuous and Specific Inhibitors of AmpC Beta-Lactamase (assay without detergent)" for related screen. Compounds that inhibit only in the absence of detergent are considered likely promiscuous aggregators. A screen of 1,030 compounds was performed in Brian Shoichet's lab in 96-well format. AmpC activity was measured by following the absorbance at 480 nm. Nitrocefin is a chromogenic substrate: while nitrocefin is yellow (lmax 390 nm), the product of its hydrolysis is red (lmax 486 nm, 17,000 M-1). AmpC beta lactamase was provided by Shoichet Lab, UCSF.
Buffer: 20 mM phosphate buffer, pH 7.0 Triton X-100: No Detergent screen: 0.0001%, Detergent screen: 0.01%. Reagents/Controls: Buffer in columns 3 and 4 as negative control (no enzyme). 5.3 nM AmpC in columns 1, 2, 5-48. Titration of UCSF compound 9 control (from 10 mM, then 1:2) pin-transferred to column 2. Column 1 is neutral (100% activity). Assay Steps: Six uL of reagents were dispensed to 1536-well Greiner black clear bottom plates. Compounds and controls (23 nL) were transferred via Kalypsys PinTool. The plates were incubated for 15 min at room temperature, and then 2 uL of 800 uM solution of nitrocefin was added to start the reaction. The plates were immediately transferred to and read every 20 seconds for 4 min on ViewLux (Perkin-Elmer) High-throughput CCD imager using 480 nm absorbance protocol. During dispense, reagent bottles were kept submerged into 4 deg C water bath. Keywords: NIH Roadmap, MLSCN, MLI, MLSMR, qHTS, NCGC, AmpC Beta-Lactamase, Aggregation
Also: nearly all actives have a fitted effect of over 25% in size.
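For activity change, negative = inhibition in this document: 0% = no-compound wells and -100% = no-enzyme wells.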
Potency is read from the fitted curve at half-maximal effect.

SMILES	activity change, negative = inhibition [%]	Potency
COc1cc2nc(SCc3ccc(F)cc3)n3nc(CCn4c(C)nc5ccccc54)nc3c2cc1OC	3.25	
O=C(Nc1ccc(Br)cc1)c1ccc(Br)c(S(=O)(=O)NCc2ccccc2)c1	-1.49	
CCN(C(=O)c1sc2cc(OC)ccc2c1Cl)c1ccccc1	1.06	
Cc1cc2c(cc1S(=O)(=O)CCC(=O)Nc1ccc(OC(F)(F)F)cc1)OCC(=O)N2	24.8	
CC(=O)c1cccc(NC(=O)CSc2nc3c(c(=O)[nH]2)CCC3)c1	-2.77	
CCn1cc(C(=O)N2CCN(c3cc(C)ccc3C)CC2)c(=O)c2cc(S(=O)(=O)N(C)C3CCCCC3)ccc21	2	
CCOC(=O)c1c(CNCc2ccccc2F)c2sc(C)cc2n1C	-3.41	
O=C(CC(NCc1cccnc1)C(=O)O)Nc1ccc(O)cc1 (stereo not given)	18.5	
COc1cc(NS(=O)(=O)c2ccc3c(c2)OCC(C(=O)N2CCCC2)O3)cc(OC)c1 (stereo not given)	-1.24	
CCOc1ccc(/C=C(\C#N)c2nc3ccccc3c(=O)[nH]2)cc1OC	-3.18	
CCOc1ccc(-c2n[nH]c3c2C(c2ccccc2OC)N(c2ccc(Br)cc2)C3=O)cc1 (stereo not given)	-2.45	
Cc1oc2ncn(CC(C)C)c(=O)c2c1C(=O)N1CCN(c2ccccc2F)CC1	13.4	
COc1ccc(Cl)cc1-n1c(CCC(=O)O)ccc1-c1ccc(C)cc1	3.97	
COC(=O)C1=C(Nc2ccc(OC)cc2)C=C(C)C(C(=O)OC)C1c1ccc(C)cc1 (stereo not given)	-11.6	
CCCCOc1ccc(CN2C(=O)C(=O)c3cc(Br)cc(C)c32)cc1OC	13.6	
O=C(COc1ccccc1)OCc1cc(=O)n2nc(-c3cccs3)sc2n1	-3.28	
CCC(=O)N1CCc2cc(Br)cc(S(=O)(=O)Nc3ccc(C)cc3C)c21	4.3	
O=C(CN1C(=O)COc2ccc(S(=O)(=O)N3CCCCCC3)cc21)N1CCN(c2cccc(C(F)(F)F)c2)CC1	3.1	
Cc1ccc(C(=O)NCCSc2c(C)[nH]c3ccccc23)cc1C	9.55	
CCc1ccc(NC(=O)c2cnc3c(-c4ccccc4)c(C)nn3c2C)cc1	6.28	
O=P(O)(CN1CCCCC1)CN1CCCCC1	-0.346	
Cc1ccc(OCCSc2nc(-c3cccs3)nc3cc(=O)[nH]n23)cc1Cl	1.08	
COc1ccc(N2C(=O)CSC23C(=O)N(Cc2cccc(F)c2)c2ccccc23)cc1Cl (stereo not given)	20.8	

SMILES	activity change, negative = inhibition [%]	Potency
CCOC(=O)c1c(C)[nH]c(CCC(=O)NCCCN2CCN(c3cc(C)ccc3C)CC2)c1C	-1.88	
COc1cccc(N(C(=O)CNC(=O)c2ccco2)C(C(=O)NC2CCCCC2)c2cccnc2)c1 (stereo not given)	-8.32	
Nc1ccc2nc3c(=O)[nH]c(=S)[nH]c3nc2c1		50.1 µM (active)
O=C(CSc1nccn1-c1ccc(F)cc1)Nc1cccc2ccccc12	0.247	
COc1ccccc1-c1cc2nc(C)c(CCC(=O)NC3CCCCC3)c(C)n2n1	7.96	
O=C(COc1ccccc1F)Nc1ccc(C(=O)OCc2cc(=O)n3nc(C4CC4)sc3n2)cc1	2.62	
Cc1ccccc1C(=O)Nc1ccccc1NC(=O)c1ccccc1C	0.475	
CN1C(=O)/C(=N/OC(=O)c2ccccc2Br)c2ccccc21		35.5 µM (active)
CCCCN(CC)CCCNC(=O)Cn1ncc2c([nH]c3ccc(C)cc32)c1=O	2.61	
Cc1ccc(NC(=O)Cc2ccc(NC(=O)N3CCCCc4ccccc43)cc2)cc1	3.85	
Cc1oc2ncnc(N3CCOCC3)c2c1C(=O)NCCc1ccccc1	18.8	
COc1ccc(-c2nc3nc(C)cc(C)n3c2Nc2c(C)cccc2C)cc1	8.99	
COc1ccc(CCC(=O)NCCc2csc(-c3ccc(Cl)cc3)n2)cc1	2.64	
Cc1ccc(-c2cn3c(n2)sc2cc(C(=O)NCc4cccs4)ccc23)c(C)c1	13.4	
CC1=C(C(=O)OCc2ccc(C)cc2)C(c2ccccc2Cl)CC(=O)N1 (stereo not given)	-0.201	
COc1ccc2c(Sc3ccc(C)cc3)c(C(=O)NC(C)c3ccccc3)[nH]c2c1 (stereo not given)	1.51	
Cc1ccc(Cl)cc1N1CCN(C(=O)c2cccn3c(=O)c4cc(Cl)ccc4nc23)CC1	7.06	
Cc1ccc(CNC(=O)CCc2c(C)nn(-c3ccc(N4CCCC4)nn3)c2C)cc1	9.01	
Cc1cc(Nc2cccc(C(F)(F)F)c2)nc2ccc(NC(=O)c3ccc(=O)[nH]c3)cc12	1.63	
Cc1nnc(N2CCCC(C(=O)NCCN(C)C)C2)c2nn(-c3ccccc3)c(C)c12 (stereo not given)	1.73	
Cc1ccc(C)c(S(=O)(=O)c2nnn3c2nc(N2CCOCC2)c2sccc23)c1	9.64	
CCOc1ccc(CNC(=O)CCc2c(C)nn(-c3ccc(N4CCCCC4)nn3)c2C)cc1	21.5	
Cc1ccccc1C(=O)OC1OC(=O)C(Cl)=C1Nc1ccccc1 (stereo not given)		14.1 µM (active)

SMILES	activity change, negative = inhibition [%]	Potency
O=C(Nc1c(C(=O)N2CCN(c3ccc(F)cc3)CC2)oc2ccccc12)c1ccco1	6.2	
Cc1ccc(NC(=O)c2cc(S(=O)(=O)NCCC3=CCCCC3)ccc2F)cc1C	-2.66	
Cc1ccc(Cl)cc1NC(=O)CSc1nc2ccccc2nc1Cc1ccccc1	21.3	
O=S(=O)(c1ccc2nc(NCc3ccccc3Cl)ccc2c1)N1CCCCC1	-1.11	
COc1ccccc1C(=O)Nc1c(C(=O)Nc2ccc(C)cc2)oc2ccccc12	-6.46	
CCOC(=O)c1ccc(N2C(=O)c3n[nH]c(C)c3C2c2ccc(O)c(OC)c2)cc1 (stereo not given)	0.532	
CCn1c2ccccc2c2nnc(N3CCN(c4cc(C)ccc4C)CC3)nc21	21	
CCN(CCCNC(=O)c1ccc(Sc2ccc(C)cc2)c(NC(C)=O)c1)c1cccc(C)c1	11	
CCOc1ccc(NC(=O)CCc2c(C)nn(-c3ccc(N4CCCC4)nn3)c2C)cc1	-8.16	
Cn1cc(C(=O)NCc2ccccc2F)cn1	-0.872	
CSc1ccc(CCNC(=O)c2cc(C)nc3c2c(C)nn3-c2cccc(F)c2)cc1	0.607	
Fc1ccc(C(Nc2ccc(Cl)c(C(F)(F)F)c2)c2nnc(-c3ccccc3)o2)cc1 (stereo not given)	5.04	
COc1ccc(-c2cc(C(F)(F)F)nc(SCC(=O)N(C)Cc3ccccc3)n2)cc1OC	-4.17	
O=C(CN1CCCC1)N1CCN(c2ccccc2)CC1	1.31	
Cn1c2cc(B(O)O)sc2c2cnn(Cc3ccccc3F)c(=O)c21		2.82 µM (active)
CC(C)c1ccc(NS(=O)(=O)c2ccc3[nH]cc(C(=O)NC4CCCC4)c(=O)c3c2)cc1	7.5	
COC(=O)c1cc(NC(=O)c2cnc(SC)nc2-c2ccccc2)cc(C(=O)OC)c1	7.39	
COc1ccc(CCNC(=O)Cn2c(=O)cc(C(F)(F)F)c3c(C)nn(C)c32)c(OC)c1	6.4	
Cc1ccccc1C(=O)O	-5.95	
O=c1cc2nc(-c3ccccc3)nc(SCCOc3ccc(Cl)cc3)n2[nH]1	-0.807	
COc1ccc(-c2cccc(NS(=O)(=O)c3cc(C)c(OC)c(C)c3C)c2)nn1	11.2	
CCOc1cc(CNC(=O)c2sc3ncnc(N(C)C4CCCCC4)c3c2C)ccc1OC	-0.364	
Fc1ccc(CSc2nc(NCc3ccccc3)c3ccccc3n2)cc1	6.25	

SMILES	activity change, negative = inhibition [%]	Potency
Clc1ccc(CSc2nncn3c2cc2occc23)cc1	-10.9	
CCS(=O)(=O)N1CCc2cc(C(=O)NCc3ccc(OC)cc3)ccc21	21.8	
CNc1ccc(-c2nc(-c3ccco3)no2)cc1[N+](=O)[O-]	-1.26	
CCOC(=O)c1ccc(N2C(=O)c3[nH]nc(-c4ccccc4)c3C2c2ccc(C(C)C)cc2)cc1 (stereo not given)	2.4	
COc1cc(NC(=O)Cn2c(=O)n(Cc3ccco3)c(=O)c3oc4ccccc4c32)cc(OC)c1	-0.207	
O=C(Nc1ccc2nc(SCCOc3ccccc3)sc2c1)c1ccco1	13.9	
CC1=C(c2ccc(C)cc2)S(=O)(=O)NC1=NCCCN1CCN(c2cc(C)ccc2C)CC1	19.9	
O=C(Nc1ccc(S(=O)(=O)N2CCC(c3nc4ccccc4s3)CC2)cc1)c1ccccc1F	16.5	
CCOC(=O)c1sc(NC(=O)/C=C/c2ccc(C(C)C)cc2)c(C(=O)OCC)c1C	-0.936	
O=C(CCc1ccccc1)NCc1ccc2c(c1)CCN2C(=O)c1ccccc1	3.58	
CC(C)(C)c1cc(CN2CCN(CCC#N)CC2)cc(C(C)(C)C)c1O		35.5 µM (active)
CCCCN(CC)CCCNC(=O)c1nn(C)c2c1CS(=O)(=O)c1ccccc1-2	17.6	
CC(C)(C)NC(=O)C(c1ccncc1)N(C(=O)CNC(=O)c1ccco1)c1ccc2c(c1)OCO2 (stereo not given)	-14.3	
O=P(O)(CN1CCCCCC1)C1Cc2ccccc2C1		50.1 µM (active)
COCCn1c(CCC(=O)Nc2cc(C)ccc2C)nc2cccnc21	17.5	
CCOc1cc(C2C(C(=O)OC)=C(C)NC3=C2C(=O)c2ccccc23)ccc1O (stereo not given)	-0.36	
Cc1ccc2cccc(NC(=O)c3ccc(OC(C)C)cc3)c2n1	-6.92	
CC1CCC(N2CC(=O)N(CCC3=CCCCC3)C(c3ccc(F)cc3)C2=O)CC1 (stereo not given)	8.65	
CCOC(=O)c1c(NC(=O)c2ccc(S(=O)(=O)N(CC)CC)cc2)sc2c1CCCCC2	-9.3	
CCC(CC)c1nn2cc(-c3ccccc3)nc2s1	6.01	
COc1cc(-c2cc3n(C)c(C)c(CCC(=O)Nc4ccc(F)cc4)c(=O)n3n2)cc(OC)c1OC	-3.72	
